D1 potentiator = enhances dopamine response at the human D1 receptor; AID 504651; P21728; potentiation, % at 10 µM; 360,000 tested, 0.036% active; HEK293 TREx D1 cells, calcium flux, dopamine EC20 potentiation; in the data active means potentiation above about 30%
Target sequence (P21728 whole entry, looked up): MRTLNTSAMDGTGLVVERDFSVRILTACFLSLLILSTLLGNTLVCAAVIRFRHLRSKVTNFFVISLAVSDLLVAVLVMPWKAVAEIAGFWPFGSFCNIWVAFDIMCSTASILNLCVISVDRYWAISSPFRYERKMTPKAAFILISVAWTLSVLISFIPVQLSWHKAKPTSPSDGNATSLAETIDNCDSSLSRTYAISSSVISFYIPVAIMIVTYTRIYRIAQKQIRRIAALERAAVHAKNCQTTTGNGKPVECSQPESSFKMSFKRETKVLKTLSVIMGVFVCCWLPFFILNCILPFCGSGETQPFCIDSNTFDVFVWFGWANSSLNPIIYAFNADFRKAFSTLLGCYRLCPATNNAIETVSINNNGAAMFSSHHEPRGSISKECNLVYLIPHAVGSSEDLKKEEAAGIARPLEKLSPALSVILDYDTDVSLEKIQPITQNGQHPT
TRHR enhancer = TRH receptor (human) allosteric enhancement; AID 493056; TRHR cells, fluo-8 calcium fluorescence, EC20 TRH enhancement; P34981; 360,000 tested, 0.66% active; enhancement, % at 2 µM; in the data active means enhancement above about 30%
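TRHR-expressing cells loaded with fluo-8 calcium dye were read kinetically (ex 480/em 530) during compound addition, then stimulated with an EC20 of TRH (10 nM final). Enhancement of the Gq-mediated intracellular calcium response was scored.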
D1 ag = activates the human D1 dopamine receptor. activation, % at 2 µM. AID 504660. 360,000 tested, 1% active. HEK293 T-REx D1 cells, calcium flux, agonist mode. P21728
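Inducible HEK293 T-REx D1 cells, force-coupled to calcium signalling, were plated at 4000 cells/well with tetracycline and held overnight at 30 C. After no-wash calcium dye loading, compound-evoked calcium rise over 180 s flagged agonists.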
D1 antag = antagonists of human D1 dopamine receptor; activity change, negative = inhibition, % at 10 µM; 360,000 tested, 3.2% active; HEK293 TREx D1 cells, calcium flux, dopamine EC80; hits give low values; P21728; in the data active means activity change below about -30%
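After overnight tetracycline induction at 30 C, force-coupled D1 HEK293 cells took up a no-wash calcium dye at room temperature. Compounds were added and monitored 180 s, and the response to EC80 dopamine was then recorded.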
TRHR agonist = activates the human TRH receptor; P34981; TRHR cells, calcium flux fluo-8, FDSS agonist mode; activation, % at 2 µM; 360,000 tested, 0.18% active; AID 493084
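TRHR-expressing cells loaded with fluo-8 calcium dye; 23 nL library compound pin-transferred, kinetic FDSS fluorescence (Ex 480/Em 530) recorded about 180 s for agonist-induced calcium release, before a 10 nM TRH EC20 addition for potentiator mode.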
Numbers stand for hits. The list is not random: actives were taken first. Their share in the collection is about 4.7%. Unless noted, no stated cut-off is given here; in the data, active means activation above about 30%; inactive means the rest.

`CC(=O)c1cccc(NC(=O)C(C)OC(=O)Cc2n[nH]c(=O)c3ccccc23)c1` (centres undefined) gave D1 potentiator inactive, TRHR enhancer inactive, D1 ag inactive, D1 antag -33.8 and TRHR agonist inactive.
Cc1cc(F)ccc1NC(=O)C(c1ccccc1)N1Cc2ccccc2C1=O (centres undefined) was read as D1 potentiator inactive, TRHR enhancer inactive, D1 ag inactive, D1 antag inactive and TRHR agonist inactive.
Cc1ccc(S(=O)(=O)Nc2ccc(NC(=O)c3c(F)c(F)c(F)c(F)c3F)cc2)cc1 was read as D1 potentiator inactive, TRHR enhancer inactive, D1 ag 47, D1 antag inactive and TRHR agonist inactive.
For CCc1ccc(C2CC(=O)Nc3c2c(=O)n(C)c2ncnn32)cc1 (centres undefined) the results were D1 potentiator inactive, TRHR enhancer inactive, D1 ag inactive, D1 antag -39 and TRHR agonist inactive.
For O=C(CN1CCN(c2ccc(F)cc2)CC1)NCc1ccc(Cl)cc1 the results were D1 potentiator inactive, TRHR enhancer inactive, D1 ag inactive, D1 antag inactive and TRHR agonist inactive.
`Cc1ccc(C(C)NC(=O)c2ccc3c(c2)OCO3)cc1C` (centres undefined) gave D1 potentiator inactive, TRHR enhancer inactive, D1 ag inactive, D1 antag inactive and TRHR agonist inactive.
`COc1ccc(OCCN2CCN(C(=O)c3ccc(OC)c(OC)c3)CC2)cc1` gave TRHR enhancer inactive, D1 ag inactive, D1 antag inactive and TRHR agonist inactive.
O=C(NC1CCCC1)C(c1ccc(F)cc1)N(C(=O)Cc1cccs1)c1ccc2c(c1)OCCO2 (centres undefined) was read as D1 potentiator inactive, TRHR enhancer 30, D1 ag inactive, D1 antag inactive and TRHR agonist inactive.
For O=C(Nc1ccc(Br)cc1)C1CCN(S(=O)(=O)c2cccc3nsnc23)CC1 the results were D1 potentiator inactive, TRHR enhancer inactive, D1 ag inactive, D1 antag -33.4 and TRHR agonist inactive.
Fc1ccccc1Nc1nc(-c2ccncc2)nc2ccccc12 was read as D1 potentiator inactive, TRHR enhancer inactive, D1 ag inactive, D1 antag inactive and TRHR agonist inactive.
For Cc1cccc(NC(=O)C(=O)NCCc2csc(-c3ccc(C(F)(F)F)cc3)n2)c1C the results were D1 potentiator inactive, TRHR enhancer inactive, D1 ag inactive, D1 antag inactive and TRHR agonist inactive.
`COc1ccc(NC(=O)c2ccco2)cc1NC(=O)c1ccc(OC(C)C)cc1` gave D1 potentiator inactive, TRHR enhancer 42.9, D1 ag inactive, D1 antag inactive and TRHR agonist inactive.
`COc1ccc(S(=O)(=O)N(Cc2cc3cc(C)ccc3[nH]c2=O)CC2CCCO2)cc1` (centres undefined) gave D1 potentiator inactive, TRHR enhancer inactive, D1 ag inactive, D1 antag inactive and TRHR agonist inactive.
`CC(=O)NCCOc1cccc2ccccc12` gave D1 potentiator inactive, TRHR enhancer inactive, D1 ag inactive, D1 antag inactive and TRHR agonist inactive.
For COc1ccc(OC)c(C2C=C(c3ccc(C)c(C)c3)Nc3nnnn32)c1 (centres undefined) the results were D1 potentiator inactive, TRHR enhancer inactive, D1 ag inactive, D1 antag inactive and TRHR agonist inactive.
Screening Cc1ccc(CNC(=O)c2ccc(CNS(=O)(=O)c3ccc4c(c3)C(C)(C)C(=O)N4C)cc2)o1 returned D1 potentiator inactive, TRHR enhancer inactive, D1 ag inactive, D1 antag inactive and TRHR agonist inactive.
`CCOC(=O)N1CCN(C(=O)COC(=O)Cc2ccc(OC)cc2)CC1` gave D1 potentiator inactive, TRHR enhancer 34, D1 ag inactive, D1 antag inactive and TRHR agonist inactive.
Cc1ccc(CNC(=O)c2ccc(N3CCc4ccccc43)c([N+](=O)[O-])c2)cc1 was read as D1 potentiator inactive, TRHR enhancer inactive, D1 ag inactive, D1 antag inactive and TRHR agonist inactive.
For O=C(CC(NS(=O)(=O)c1ccc(Cl)cc1)c1ccco1)NCc1ccco1 (centres undefined) the results were D1 potentiator inactive, TRHR enhancer inactive, D1 ag inactive, D1 antag -38 and TRHR agonist inactive.

From PubChem BioAssay
